Paper PMC10668032, “Altered binding affinity of SIX1-Q177R correlates with enhanced WNT5A and WNT pathway effector expression in Wilms tumor”
Whole data set: some 33,000 sequences, median “e-score” near -0.053, cut for the highest 2% near 0.38. The full list was thinned out, with the highest values kept by preference.

The sequences below were run against T1, SIX1 homeodomain (reference allele) (human, UniProt Q15475 108-198) (assay: universal protein binding microarray; Universal all-10-mer PBM (8x60K, AMADID 030236), 300 nM GST-tagged protein, Alexa Fluor 488 anti-GST; buffer, salt, pH and temperature not stated (as in Berger); high values mean tight binding). Details: protein: ivt; tags: N-terminal GST; dsDNA, one strand shown.
T1 sequence: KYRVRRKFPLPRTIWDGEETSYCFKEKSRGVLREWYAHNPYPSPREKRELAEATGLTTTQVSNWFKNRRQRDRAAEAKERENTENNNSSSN
How it was run: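 Homeodomains fused to GST were made by in vitro transcription/translation and measured by anti-GST western blot with a recombinant GST standard curve. At 300 nM final concentration, they were applied in duplicate to universal 'all 10-mer' protein binding microarrays (8×60K format).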

Sequence | binding signal
TACCGATA | 0.375 ± 0.0115 E-score
CGGATCCA | 0.406 ± 0.0429 E-score
CCGCATTA | 0.157 ± 0.0248 E-score
GATCGTAA | 0.216 ± 0.0203 E-score
CCCTGAGC | 0.178 ± 0.0455 E-score
ATCCTCAC | 0.234 ± 0.0503 E-score
CTTAATAC | 0.281 ± 0.0535 E-score
GAACTATC | 0.23 ± 0.0598 E-score
CAGATAGG | 0.245 ± 0.0333 E-score
GATATATA | 0.377 ± 0.0449 E-score
CCCTTCTC | 0.274 ± 0.0318 E-score
ATCAGGCG | 0.25 ± 0.0206 E-score
TATCTTCA | 0.251 ± 0.0591 E-score
ATACCCGC | 0.3787 ± 0.00251 E-score
AATACTGC | 0.162 ± 0.0355 E-score
ATCACATG | 0.269 ± 0.0277 E-score
CACACCTC | 0.267 ± 0.0486 E-score
ATACAGCA | 0.221 ± 0.0273 E-score
TAGATCCA | 0.227 ± 0.0321 E-score
AGTGTACC | 0.16 ± 0.0592 E-score
ACACGATG | 0.156 ± 0.0256 E-score
CATACCGG | 0.166 ± 0.0474 E-score
ATACGTGC | 0.358 ± 0.0375 E-score
AGATATCG | 0.434 ± 0.0383 E-score
GATATCGA | 0.42 ± 0.0378 E-score
GCTTAATA | 0.169 ± 0.0471 E-score

Sequence | binding signal
CTGATCAG | 0.313 ± 0.0448 E-score
GGAGATAC | 0.41 ± 0.00953 E-score
ATCTCAAC | 0.233 ± 0.0413 E-score
TAGGATCA | 0.409 ± 0.017 E-score
GTATACCA | 0.364 ± 0.00595 E-score
GCTTGATA | 0.351 ± 0.0581 E-score
ATACATCG | 0.238 ± 0.0407 E-score
ATTCAATA | 0.161 ± 0.0419 E-score
TCAGATAA | 0.21 ± 0.0582 E-score
GGCGGGGA | 0.174 ± 0.14 E-score
ACACCACC | 0.293 ± 0.0475 E-score
CATATAGA | 0.183 ± 0.00672 E-score
CTACGATC | 0.233 ± 0.0113 E-score
ATATTATA | 0.333 ± 0.0863 E-score
ATGCGATC | 0.309 ± 0.0257 E-score
AGATCTGC | 0.204 ± 0.0418 E-score
ACCCGGCT | 0.22 ± 0.0443 E-score
ATCATATA | 0.271 ± 0.0327 E-score
GAGGTATA | 0.365 ± 0.0614 E-score
GCATACGA | 0.157 ± 0.0596 E-score
AGTGAGAC | 0.198 ± 0.0551 E-score
GCATACTA | 0.22 ± 0.00291 E-score
AACGACAC | 0.276 ± 0.0085 E-score
TAGATGGA | 0.289 ± 0.00593 E-score
GACTGATA | 0.4 ± 0.0302 E-score
TACGCATA | 0.197 ± 0.0197 E-score

Sequence | binding signal
ATCCACGG | 0.187 ± 0.0301 E-score
GCATACAC | 0.155 ± 0.0339 E-score
ACCATGTA | 0.197 ± 0.0756 E-score
CCCCGCCA | 0.161 ± 0.0538 E-score
AAACCCGG | 0.163 ± 0.0401 E-score
CCGGTGTA | 0.332 ± 0.0356 E-score
GGTGTTTA | 0.203 ± 0.0284 E-score
CGGATCAC | 0.463 ± 0.00697 E-score
GTCTGATA | 0.294 ± 0.0149 E-score
ATTATACG | 0.302 ± 0.0645 E-score
ATCCAGTC | 0.179 ± 0.0594 E-score
CTAAGATA | 0.241 ± 0.105 E-score
GGGTATTA | 0.393 ± 0.0546 E-score
GGGATCTA | 0.272 ± 0.0387 E-score
GGATATAC | 0.406 ± 0.0168 E-score
CGATAGTA | 0.263 ± 0.0297 E-score
ATACTTTG | 0.253 ± 0.096 E-score
ATCCCTCG | 0.337 ± 0.0323 E-score
ACGATACC | 0.4766 ± 0.000912 E-score
AGACACCC | 0.335 ± 0.0199 E-score
AATATATC | 0.343 ± 0.0593 E-score
CCAGTATC | 0.407 ± 0.0315 E-score
CAACACCA | 0.282 ± 0.0199 E-score
ACACCGGT | 0.39 ± 0.0245 E-score
GCAGGATA | 0.329 ± 0.0306 E-score
ATACTTTC | 0.16 ± 0.145 E-score

Sequence | binding signal
CGGATCCG | 0.417 ± 0.0204 E-score
ATAGTCTC | 0.151 ± 0.0259 E-score
CTGATCGC | 0.191 ± 0.0397 E-score
ATCGGGGC | 0.198 ± 0.0293 E-score
ATATCCGG | 0.4206 ± 0.00416 E-score
ATCGCATA | 0.287 ± 0.0238 E-score
CAAGATAC | 0.349 ± 0.0341 E-score
AGATCACA | 0.255 ± 0.00822 E-score
AACTGATC | 0.286 ± 0.0372 E-score
GATCTCGC | 0.254 ± 0.0311 E-score
GTGATCAC | 0.306 ± 0.0127 E-score
ATCTGAAC | 0.179 ± 0.00772 E-score
AATACCTC | 0.331 ± 0.0598 E-score
GTATCAAC | 0.475 ± 0.0103 E-score
GTATTAAA | 0.246 ± 0.142 E-score
AAAGGTAT | 0.337 ± 0.087 E-score
GTCAGATA | 0.273 ± 0.0192 E-score
CCGTGATC | 0.364 ± 0.0193 E-score
ACCGCGAT | 0.323 ± 0.00333 E-score
GGATAGGA | 0.28 ± 0.0103 E-score
GTGATCTA | 0.2979 ± 0.000552 E-score
GACAATCC | 0.18 ± 0.0145 E-score
ATTCCGTG | 0.156 ± 0.0528 E-score
ATAACACC | 0.301 ± 0.039 E-score
ACCGGATA | 0.364 ± 0.00187 E-score
ATATATTG | 0.238 ± 0.0753 E-score

Sequence | binding signal
AAGACGAT | 0.17 ± 0.0796 E-score
CAGATACA | 0.355 ± 0.0318 E-score
AAAATCCG | 0.175 ± 0.0497 E-score
GAAATATC | 0.262 ± 0.0623 E-score
ATTGATGC | 0.182 ± 0.0328 E-score
AGACCCGG | 0.214 ± 0.0594 E-score
GGATACAA | 0.354 ± 0.037 E-score
ATATGACC | 0.189 ± 0.0241 E-score
CCAGGAGA | 0.158 ± 0.0169 E-score
GATTAATA | 0.301 ± 0.0732 E-score
ATACTCTG | 0.354 ± 0.0279 E-score
ACGGGATA | 0.376 ± 0.00774 E-score
GATCTAGA | 0.252 ± 0.0586 E-score
AGTATCCA | 0.391 ± 0.00372 E-score
ATCGACAC | 0.306 ± 0.0819 E-score
GGGTGTAA | 0.334 ± 0.00878 E-score
ACACCTCA | 0.24 ± 0.0368 E-score
ATATCCAG | 0.373 ± 0.0215 E-score
ACACGGAT | 0.4012 ± 0.00112 E-score
CGGATACG | 0.38745 ± 0.000205 E-score
AATACTCG | 0.165 ± 0.0216 E-score
ATAGGGTG | 0.161 ± 0.00687 E-score
AGTAGATC | 0.321 ± 0.0238 E-score
CCGTATAA | 0.226 ± 0.0709 E-score
CCTATCAC | 0.387 ± 0.0097 E-score
GGAGCATA | 0.213 ± 0.018 E-score

Sequence | binding signal
GAGATACC | 0.44068 ± 0.000332 E-score
CATCTAAG | 0.178 ± 0.0937 E-score
ATACCCTG | 0.439 ± 0.0103 E-score
GAGATATA | 0.359 ± 0.0685 E-score
GATACGGC | 0.4543 ± 0.00163 E-score
CGGCTCGA | 0.15 ± 0.146 E-score
GATAACCA | 0.213 ± 0.00941 E-score
TAATCCTA | 0.215 ± 0.0252 E-score
GGATATCA | 0.487 ± 0.00885 E-score
ATACTCGG | 0.316 ± 0.01 E-score
TCAATCCA | 0.163 ± 0.0587 E-score
GACGTATA | 0.213 ± 0.108 E-score
AGAGATAC | 0.38 ± 0.00418 E-score
GGGGATAA | 0.311 ± 0.0718 E-score
ACGGATTG | 0.179 ± 0.0302 E-score
ATCTGACC | 0.282 ± 0.0195 E-score
GTATCCAC | 0.3951 ± 0.00369 E-score
AGATAGTC | 0.172 ± 0.0352 E-score
ATCGAGAC | 0.217 ± 0.013 E-score
ATCTTCTA | 0.227 ± 0.0812 E-score
ATAGCCTG | 0.205 ± 0.031 E-score
AGGTATAA | 0.242 ± 0.0818 E-score
CGCAGATC | 0.214 ± 0.00241 E-score
GGTATTTA | 0.191 ± 0.035 E-score
ATAATACC | 0.421 ± 0.0503 E-score
ATACGCCG | 0.277 ± 0.0315 E-score

Sequence | binding signal
ATACCAAG | 0.285 ± 0.0262 E-score
ATGGTCTC | 0.153 ± 0.0473 E-score
AACGGATA | 0.421 ± 0.0091 E-score
CACGATCC | 0.342 ± 0.0744 E-score
AACCGATA | 0.41 ± 0.00758 E-score
GATCGGAC | 0.248 ± 0.0437 E-score
GTGGATCA | 0.4 ± 0.0347 E-score
AGTATATG | 0.207 ± 0.0381 E-score
ATATCCAA | 0.358 ± 0.01 E-score
AATACCGC | 0.386 ± 0.0176 E-score
GGGCTAGA | 0.209 ± 0.0223 E-score
GCTGATCA | 0.198 ± 0.00374 E-score
GAGATATC | 0.442 ± 0.0368 E-score
ATCGCCTG | 0.206 ± 0.0204 E-score
ATATAGTA | 0.304 ± 0.0257 E-score
ATGATCAC | 0.309 ± 0.0105 E-score
GATCGGGC | 0.296 ± 0.015 E-score
GATACTAC | 0.432 ± 0.0131 E-score
AGGTAGAT | 0.2625 ± 0.00214 E-score
CGGATTAC | 0.299 ± 0.00435 E-score
AATTATAC | 0.165 ± 0.066 E-score
